Assay outcomes from PubChem.
p53null 32C tox: p53 null cell cytotoxicity, permissive temperature; Potency, µM (highest dose often 46.1 µM), inactives show top-dose activity change, negative = cytotoxicity, hits mostly cytotoxic; 55,000 compounds, 0.62% hits; H1299-neo p53 null cells, ATP luminescence, 24 h, 32C;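 note: potency is the fitted concentration of half-maximal effect; 0% = DMSO only and -100% = full killing by 100 µM tamoxifen; nearly all actives have a fitted effect of over 55% in size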
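AC50 values derive from Hill modelling of qHTS concentration-response data (up to 46 uM) in H1299-neo cells. Cells were treated 24 h at 32C following overnight attachment at 37C; viability was read as cellular ATP.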
FH mod: Identification of activators of human fumarate hydratase by quantitative high-throughput screening; FH coupled MDH/diaphorase resazurin fluorescence, 15 min; 54,000 compounds, 0.22% hits; Potency, µM (doses to about 79.9 µM), without a hit: at the top dose activity change, negative = inhibition, hits mostly inhibitors; AID 1347055, 2019; Fumarate hydratase, mitochondrial (Homo sapiens), P07954; note: potency is the fitted concentration of half-maximal effect; % is set by controls: 0 for no effect and ±100 for the full control effect; the screen sought activators but most active calls are inhibition curves; nearly all actives have a fitted effect of over 45% in size
Target sequence (P07954 whole entry, looked up): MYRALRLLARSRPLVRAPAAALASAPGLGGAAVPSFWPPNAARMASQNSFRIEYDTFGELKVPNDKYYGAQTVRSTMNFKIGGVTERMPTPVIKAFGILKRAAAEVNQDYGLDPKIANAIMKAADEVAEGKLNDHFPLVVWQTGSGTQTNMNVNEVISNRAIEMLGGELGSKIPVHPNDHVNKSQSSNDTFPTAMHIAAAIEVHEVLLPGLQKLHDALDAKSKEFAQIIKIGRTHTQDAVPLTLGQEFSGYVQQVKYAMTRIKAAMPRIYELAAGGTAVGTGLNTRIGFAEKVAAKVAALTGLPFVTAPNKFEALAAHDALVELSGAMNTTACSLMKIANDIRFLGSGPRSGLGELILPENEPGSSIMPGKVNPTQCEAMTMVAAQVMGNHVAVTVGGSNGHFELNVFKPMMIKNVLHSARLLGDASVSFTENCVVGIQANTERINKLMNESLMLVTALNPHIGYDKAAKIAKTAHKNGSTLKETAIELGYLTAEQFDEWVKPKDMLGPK
p53null 39C kill: selectivity test: cytotoxicity in p53 null cells, nonpermissive temperature; H1299 p53-null (neo) cells, 39C, ATPlite viability, 24 h; Potency, µM (titrated, usually from 46.1 µM), for the others: at the top dose activity, negative = cell killing, usual class: cytotoxic; 55,000 compounds, 0.97% hits; AID 904;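 note: potency is the fitted concentration of half-maximal effect; 0% = DMSO only and -100% = full killing by 100 µM tamoxifen; nearly all actives have a fitted effect of over 50% in size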
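ATP-luminescence viability readout (ATPlite, 20 min RT) after 24 hr compound treatment at 39C of H1299-neo or H1299-p53A138V cells; titration up to 46 uM; normalized to DMSO and 100 uM tamoxifen; Hill-fit AC50.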
GPR32 ag: GPR32 (DRV1) agonism, beta-arrestin recruitment | AID 1346428 | 48,000 compounds, 2.5% hits | O75388 | activation, % at 76.9 µM | CHO-K1 GPR32 beta-arrestin PathHunter luminescence, 90 min; zero percent set by DMSO-only wells;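 active = activation of at least 60% and not above a set upper limit, about 1 call in 100 departs from these limits; inconclusive = activation of 40% to 60%, or above that upper limit; inactive = activation under 40%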; note: 0% is about no effect
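PathHunter enzyme-fragment complementation, CHO-K1 GPR32 stable line; 2,500 cells/well, overnight attach; cpd 90 min 37 °C 5% CO2; detection reagent 1 h RT; chemiluminescence. DMSO = EC0.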
* marks the source's active call; other numbers are inactive results; ? = inconclusive; nt = no result given; ! = repeats disagree; [ ] = remark or other dose. Most compounds without a hit are left out; they make up all but 2.9% or so of the library. Unless noted, calls come from the whole dose curve; as a rule, active = well fitted curve in the direction sought with a large enough effect; inconclusive = small, poorly fitted or top-dose-only effect, or another doubt; inactive = no such curve, though single readings can be large; an effect the other way counts as inactive or inconclusive.

SMILES | p53null 32C tox | FH mod | p53null 39C kill | GPR32 ag
COc1ccc(CNC(=O)CCc2c(C)c3cc4c(C)c(C)oc4cc3oc2=O)cc1 | 0.8% | -4.6% | -5.1% | -12.4
Cc1ccc(-c2cc(-c3ccccc3C)[nH]n2)c(O)c1 | 12.6µM* | nt | -95.8% | nt
Cc1ccc(NC(=O)Cn2nc(Cc3ccncc3)c3ccccc3c2=O)c(Cl)c1 | -25.4% | -11.5% | 3.8% | -17.6
CCN(CC)S(=O)(=O)c1ccc2c(c1)c(=O)c(C(=O)NCc1ccccc1Cl)cn2C | ? | -4.7% | 5.01µM* | 27.3
O=C1Nc2ccccc2Oc2cc(Oc3cccc(Cl)c3)ccc21 | -20.5% | 1.0% | ? | 91.3*
Cc1ccc(C(=O)Nc2onc3c2CCCC3)cc1 | 6.31µM* | -8.1% | 5.01µM* | 38.5
Cc1nc2c(c(C)nn2C(C)(C)C)c(C)c1CCC(=O)Nc1ccc(F)cc1 | -3.0% | 7.7% | -23.4% | 74.1*
Cc1ccc(NC(=O)c2sc3nc(-c4ccc(F)cc4)ccc3c2N)cc1F | -12.8% | -11.6% | ? | 85.8*
COc1cccc(-c2ccc3c(N)c(C(=O)Nc4ccc(Cl)cc4F)sc3n2)c1 | -16.8% | -1.4% | ? | 39.3
O=C(CCc1ccccc1)N1CCC(O)(Cn2cnc3cc(Cl)ccc3c2=O)CC1 | nt | -0.7% | nt | nt
CC(=O)c1ccc(NC(=O)C2Cc3ccccc3N2C(=O)c2ccccc2)cc1 (stereo unspecified) | -14.8% | -5.4% | -23.2% | -8.8
COc1ccccc1NC(=O)c1cc(S(=O)(=O)N2CCN(c3ccccc3Cl)CC2)ccc1F | -0.3% | -6.0% | 11.7% | 1.9
CCS(=O)(=O)N1CCc2cc(C(=O)Nc3cccc(C)c3C)ccc21 | 3.5% | 3.1% | 5.7% | 7.5
Cc1ccc(C(=O)Nc2nnc(SCc3cc(=O)c4c(C)ccc(C)c4[nH]3)s2)cc1 | -15.6% | -25.8% | -16.3% | 70.6*
O=C1CC(c2ccc([N+](=O)[O-])cc2)=NN1c1ccccc1 | nt | -8.1% | nt | nt
Cc1ccc(S(=O)(=O)Nc2nc3n(n2)C(c2ccc(Cl)cc2)C=C(c2ccccc2)N3)cc1 (stereo unspecified) | 21.6% | ? | 6.7% | 88.5*
Cc1ccc(NC(=O)CSc2n[nH]c(-c3ccc(F)cc3)n2)cc1F | -5.9% | -23.2% | -20.8% | 66.8*
CC(=O)Nc1ccc(S(=O)(=O)Nc2nc3n(n2)C(c2ccccc2)C=C(c2ccc(Cl)cc2)N3)cc1 (stereo unspecified) | 8.3% | -26.5% | -20.6% | 83.5*
CC(=O)N1c2ccccc2CC1C(=O)N1CCN(c2ccccc2F)CC1 (stereo unspecified) | -3.7% | -1.5% | 2.5% | -13.9
O=C1c2[nH]nc(-c3ccccc3O)c2C(c2ccc(Cl)cc2)N1CCc1ccccc1 (stereo unspecified) | 44.2% | ? | 25.1µM* | 49.4
CCOC(=O)C1=Cc2ccc(C(F)(F)C(F)(F)F)cc2N=C(N)C1 | nt | -2.0% | nt | nt
O=S(=O)(Nc1nc2n(n1)C(c1ccccc1)C=C(c1ccc(Cl)cc1)N2)c1ccccc1 (stereo unspecified) | 1.1% | ? | 7.4% | 72.2*
O=C(/C=C/Nc1ccccc1F)c1cccs1 | 11.2µM* | nt | nt | nt
CCOC(=O)c1cc(S(=O)(=O)NCc2ccc(F)cc2)[nH]n1 | -4.3% | -4.4% | -2.1% | -15.5
Cc1c(Cl)cccc1NS(=O)(=O)c1ccc2[nH]cc(C(=O)NC3CCCC3)c(=O)c2c1 | 2.1% | ? | 17.6% | 101.3*
SMILES | p53null 32C tox | FH mod | p53null 39C kill | GPR32 ag
O=C1NC(=O)/C(=C/c2ccc3c(c2)OCO3)S1 | nt | 31.6µM* | nt | nt
COCc1c(O)c(C(=O)O)c(C)c2c1OC(=O)c1c(C)cc(O)c(CO)c1O2 | nt | -11.2%[53.3 µM] | nt | nt
CCC1CCCCN1CCCNC(=O)c1cc2c(=O)n(CC)c3ccccc3c2s1 (stereo unspecified) | -5.7% | -8.2% | -10.1% | -2.5
NCCCC[C@H](NC(=O)[C@@H]1Cc2ccccc2CN1C(=O)CCC(=O)c1ccccc1)C(=O)NCC(c1ccccc1)c1ccccc1 | nt | 0.0% | nt | nt
N#Cc1c(C(F)(F)F)cc(-c2cccs2)nc1SCC(=O)Nc1cccc(C(F)(F)F)c1 | -17.3% | 1.6% | ? | 1.8
Cc1ccc(C2C=C(c3ccc(Cl)cc3)Nc3nc(NC(=O)c4ccco4)nn32)cc1 (stereo unspecified) | 4.7% | 14.4% | 31.0% | 107.6*
Cc1c(Cl)cccc1-c1ccc(C(=O)Nc2ccc3oc(-c4cccnc4)nc3c2)o1 | -0.8% | -2.5% | 16.2% | -7.9
COC(=O)C(C)Sc1ncnc2c1c(-c1ccccc1)cn2-c1ccc(OC)cc1 (stereo unspecified) | -8.3% | nt | -12.9% | nt
Cc1ccc(-c2c(C(=O)CCl)n(CCCO)c3ncnc(N)c23)cc1 | nt | -5.3% | nt | nt
COc1cccc(CNC(=O)CN(c2ccc(C(C)C)cc2)S(=O)(=O)c2c(C)n[nH]c2C)c1 | 19.7% | -13.4% | 10.1% | 70.8*
COc1ccccc1C(=O)Nc1nc2n(n1)C(c1ccc(F)cc1)C=C(c1ccc(Cl)cc1)N2 (stereo unspecified) | -4.1% | -4.6% | -4.7% | 10.7
CC[N+]1(C/C2=C/CCCCCC2)CCC(NC(=O)C2c3cc(Cl)ccc3Oc3ccc(Cl)cc32)CC1 (stereo unspecified) | nt | 1.8% | nt | nt
O=C1OC2(c3ccc(O)cc3Oc3cc(O)ccc32)c2ccccc21 | nt | -26.2%[53.3 µM] | nt | 110.6*
COc1cc(Br)c(S(=O)(=O)Nc2ccc(C(F)(F)F)c(O[C@@H]3CCN(C)C3)c2)cc1OC | nt | 0.7% | nt | nt
CCN(c1cccc(C)c1)S(=O)(=O)c1nnc(NC(=O)c2cccs2)s1 | 6.0% | -6.7% | 6.6% | 61.8*
CCOc1ccccc1N1CC(c2nc3ccccc3n2CCCOc2ccccc2OC)CC1=O (stereo unspecified) | -1.6% | ? | -11.1% | -10.8
Cc1cccc(-c2noc(CN(C(=O)c3ccc(C)c(C)c3)C(C)C)n2)c1 | -8.1% | -16.3% | ? | 14.6
COc1ccc(-n2cc(-c3ccccc3)c3c(SC(C)C(C)=O)ncnc32)cc1 (stereo unspecified) | 3.7% | -22.3% | 13.7% | 99.3*
CCOc1ccc(NC(=O)c2ccccc2O)cc1 | 7.08µM* | nt | 7.94µM* | nt
Oc1c(C(Nc2ccccn2)c2ccccc2F)ccc2cccnc12 (stereo unspecified) | ? | -8.7% | 3.98µM* | 1.4
Cc1c(C(=O)Nc2ccc(C(=O)O)cc2)nnn1-c1ccccc1 | 12.6µM* | -2.6% | ? | -11.6
CS(=O)(=O)N1CCC(NC(=O)c2[nH]ncc2NC(=O)c2c(Cl)cccc2Cl)CC1 | nt | 0.8% | nt | nt
COc1cccc(/C=C(\C#N)c2nc3ccc(C)cc3[nH]2)c1 | ? | -11.4% | ? | ?
CC1=C(C(=O)OCC2CCCCC2)C(c2cccc(Cl)c2Cl)CC(=O)N1 (stereo unspecified) | 0.3% | 6.1% | 7.6% | 13.4
Cc1cnc(NC(=O)CSc2nnc(-c3ccccc3)o2)s1 | ? | nt | 14.1µM* | nt
